# Values without a mark were called inactive.
# Tested on: NHEM-hTERT
# Experiment: cell viability relative to DMSO control (fraction of DMSO control); higher = less cytotoxic, active = 0.5 or less
# Conditions: 1 µM; 120 h
# How it was run: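 The screen used 384-well plates acoustically pre-spotted with 315 approved anti-cancer drugs from TargetMol, each at 1 µM in duplicate. Into each well went 40 µl of cells, 2500 NHEM-hTERT immortalized melanocytes or 1500 of patient-derived Mel-DCC-11 or its resistant subline Mel-DCC-11-R, and plates were kept 120 h, with the subline also tested alongside 8 µM of its selecting drug. Readout was by ATPlite 1step luminescence. Viability values were normalised to vehicle-treated controls and averaged between duplicates.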
row,SMILES,cell viability
1,COc1cc2nccc(Oc3ccc(NC(=O)C4(C(=O)Nc5ccc(F)cc5)CC4)cc3)c2cc1OC [Cabozantinib],0.739
2,COc1ccc([C@@H]2CC(=O)c3c(O)cc(O)cc3O2)cc1O [Hesperetin],0.971
3,COc1cc2ncnc(Nc3ccc(F)c(Cl)c3)c2cc1OCCCN1CCOCC1 [Gefitinib],0.905
4,N#CC1(c2ccc(NC(=O)c3cccnc3NCc3ccncc3)cc2)CCCC1 [Apatinib],0.966
5,COC(=O)C[C@](O)(CCCC(C)(C)O)C(=O)O[C@@H]1C(OC)=CC23CCCN2CCc2cc4c(cc2[C@H]13)OCO4 (stereo partly specified) [Homoharringtonine],0.228 (active)
6,CC1(C)NC(=O)N(c2ccc([N+](=O)[O-])c(C(F)(F)F)c2)C1=O [Nilutamide],1.19
7,COc1cc2nccc(Oc3ccc(NC(=O)NC4CC4)c(Cl)c3)c2cc1C(N)=O [Lenvatinib],0.784
8,CS(=O)(=O)CCNCc1ccc(-c2ccc3ncnc(Nc4ccc(OCc5cccc(F)c5)c(Cl)c4)c3c2)o1.Cc1ccc(S(=O)(=O)O)cc1.Cc1ccc(S(=O)(=O)O)cc1 [Lapatinib Ditosylate],1.13
9,COc1cc2c(N3CCN(C(=O)Nc4ccc(OC(C)C)cc4)CC3)ncnc2cc1OCCCN1CCCCC1 [Tandutinib],1.15
10,C[C@@H]1O[C@@H](OC[C@H]2O[C@@H](Oc3c(-c4ccc(O)c(O)c4)oc4cc(O)cc(O)c4c3=O)[C@H](O)[C@@H](O)[C@@H]2O)[C@H](O)[C@H](O)[C@H]1O [Rutin],1.09
11,N.N.O=C([O-])C[O-].[Pt+2] [Nedaplatin],1.08
12,N#Cc1ccc(C(c2ccc(C#N)cc2)n2cncn2)cc1 [Letrozole],1.03
13,CCc1cc2c(cc1N1CCC(N3CCOCC3)CC1)C(C)(C)c1[nH]c3cc(C#N)ccc3c1C2=O [Alectinib],0.977
14,COc1ccc(C[C@H](N)C(=O)N[C@H]2[C@@H](O)[C@H](n3cnc4c(N(C)C)ncnc43)O[C@@H]2CO)cc1.Cl.Cl [Puromycin dihydrochloride],0.467 (active)
15,O=C(CCCCCCC(=O)Nc1ccccc1)NO [Vorinostat],0.871
16,Nc1nc([O-])c2c(CCc3ccc(C(=O)N[C@@H](CCC(=O)[O-])C(=O)[O-])cc3)c[nH]c2n1.[Na+].[Na+] [Pemetrexed disodium],1.05
17,CC[C@@]1(O)C(=O)OCc2c1cc1n(c2=O)Cc2cc3cc(O)ccc3nc2-1 [10-Hydroxycamptothecin],0.731
18,CC(C)(S)[C@@H](N)C(=O)O [Artamine],1.08

row,SMILES,cell viability
1,O=C(c1cc(Cc2n[nH]c(=O)c3ccccc23)ccc1F)N1CCN(C(=O)C2CC2)CC1 [Olaparib],0.988
2,Nc1c2ccccc2nc2ccccc12 [Aminacrine],0.915
3,C=CC(=O)Nc1cc(Nc2nccc(-c3cn(C)c4ccccc34)n2)c(OC)cc1N(C)CCN(C)C.CS(=O)(=O)O [Osimertinib mesylate],1.14
4,COc1cccc2c1C(=O)c1c(O)c3c(c(O)c1C2=O)C[C@@](O)(C(=O)CO)C[C@@H]3O[C@H]1C[C@H](N)[C@@H](O)[C@H](C)O1.Cl [Epirubicin hydrochloride],0.647
5,CC1(C)CCC(C)(C)c2cc(NC(=O)c3ccc(C(=O)O)cc3)ccc21 [Tamibarotene],1.09
6,CC(=O)O[C@@]12CO[C@@H]1C[C@H](O)[C@@]1(C)C(=O)[C@H](O)C3=C(C)[C@@H](OC(=O)[C@H](O)[C@@H](NC(=O)OC(C)(C)C)c4ccccc4)C[C@@](O)([C@@H](OC(=O)c4ccccc4)[C@H]21)C3(C)C [Docetaxel],0.707
7,C=CC(=O)Nc1cccc(Nc2nc(Nc3ccc(N4CCN(C(C)=O)CC4)cc3OC)ncc2C(F)(F)F)c1 [Rociletinib],0.71
8,CCCCCCCCCCCCCCCCOP(=O)([O-])OCC[N+](C)(C)C [Miltefosine],1.17
9,Nc1nc(=O)c2c(CCc3ccc(C(=O)N[C@@H](CCC(=O)[O-])C(=O)[O-])cc3)c[nH]c2[nH]1.[Na+].[Na+] [Pemetrexed Disodium Hydrate],0.995
10,CC(C)Cn1cnc2c(N)nc3ccccc3c21 [Imiquimod],1.31
11,CC(C)[C@H](NC(=O)[C@H](CC(=O)O)NC(=O)[C@H](CCCCN)NC(=O)[C@@H](N)CCCNC(=N)N)C(=O)N[C@@H](Cc1ccc(O)cc1)C(=O)O [Thymopentin],1.01
12,Nc1nc(Cl)nc2c1ncn2[C@@H]1O[C@H](CO)[C@@H](O)[C@@H]1F [Clofarabine],0.53
13,CN(C)CCOc1ccc(/C(=C(/CCCl)c2ccccc2)c2ccccc2)cc1 [Toremifene],0.904
14,COc1cccc2c1C(=O)c1c(O)c3c(c(O)c1C2=O)C[C@@](O)(C(=O)CO)C[C@@H]3O[C@H]1C[C@H](N)[C@H](O[C@H]2CCCCO2)[C@H](C)O1 [Pirarubicin],0.839
15,CC1=C(/C=C/C(C)=C/C=C/C(C)=C/C(=O)O)C(C)(C)CCC1 [Tretinoin],0.953
16,COc1ccc(/C=C\c2cc(OC)c(OC)c(OC)c2)cc1OP(=O)([O-])[O-].[Na+].[Na+] [Fosbretabulin Disodium],0.64
17,Cc1cn(-c2cc(NC(=O)c3ccc(C)c(Nc4nccc(-c5cccnc5)n4)c3)cc(C(F)(F)F)c2)cn1 [Nilotinib],0.969
18,CN(C)CCOc1ccc(/C(=C(/CCCl)c2ccccc2)c2ccccc2)cc1.O=C(O)CC(O)(CC(=O)O)C(=O)O [Toremifene citrate],0.992
